In all, about 33,000 sequences were measured (“E-score (-0.5 to 0.5)”: median about -0.021, highest 2% from about 0.32 on). This excerpt belongs to a sample that is enriched for the highest values.
target: T1, Zap1 (UniProt P47043); experiment: PBM E-score (8-mer binding enrichment) (E-score (-0.5 to 0.5)); higher = stronger / more preferred TF binding; details: protein concentration: 200 nM; construct: GST-full length
T1 sequence: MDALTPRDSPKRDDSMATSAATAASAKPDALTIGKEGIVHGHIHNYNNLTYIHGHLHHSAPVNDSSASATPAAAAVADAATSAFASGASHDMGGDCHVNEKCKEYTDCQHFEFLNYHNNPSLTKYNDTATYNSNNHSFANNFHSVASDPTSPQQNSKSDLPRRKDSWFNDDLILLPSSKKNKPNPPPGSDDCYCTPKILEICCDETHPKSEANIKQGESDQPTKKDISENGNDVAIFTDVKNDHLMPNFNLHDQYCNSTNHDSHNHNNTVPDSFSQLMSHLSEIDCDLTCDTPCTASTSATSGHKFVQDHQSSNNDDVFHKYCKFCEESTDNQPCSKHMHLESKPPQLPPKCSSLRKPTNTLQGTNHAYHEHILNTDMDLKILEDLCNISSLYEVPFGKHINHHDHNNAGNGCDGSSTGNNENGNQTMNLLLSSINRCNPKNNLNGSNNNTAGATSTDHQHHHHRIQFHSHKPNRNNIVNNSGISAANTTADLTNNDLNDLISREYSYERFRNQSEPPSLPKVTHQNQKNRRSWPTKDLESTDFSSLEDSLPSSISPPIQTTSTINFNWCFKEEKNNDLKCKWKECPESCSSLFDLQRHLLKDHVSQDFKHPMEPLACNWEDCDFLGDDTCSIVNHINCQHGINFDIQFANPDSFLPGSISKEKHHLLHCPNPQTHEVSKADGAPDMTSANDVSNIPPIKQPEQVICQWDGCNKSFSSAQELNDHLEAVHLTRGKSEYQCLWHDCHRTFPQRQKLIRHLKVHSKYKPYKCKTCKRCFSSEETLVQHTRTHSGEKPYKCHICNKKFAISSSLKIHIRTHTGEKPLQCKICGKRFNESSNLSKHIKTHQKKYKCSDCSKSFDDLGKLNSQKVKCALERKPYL
Procedure: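 Universal 'all 10-mer' protein binding microarrays (Agilent AMADID 015681) probed with GST-tagged S. cerevisiae TFs (full-length or DBD) made by in vitro transcription/translation (PURExpress), about 100-200 nM. Bound TF was detected with fluorescent anti-GST. Each ungapped 8-mer (which stands for itself and its reverse complement) is scored by the PBM enrichment score (E-score), a modified Wilcoxon-Mann-Whitney statistic from -0.5 to +0.5, computed with the Universal PBM Analysis Suite. Scale: above 0.35 generally sequence-specific binding.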

Sequence | PBM E-score
GTAACCGA | 0.346
AGACCGGG | 0.0501
AGGGTGAG | -0.118
GGGTACCC | 0.469
CGGGGTCA | 0.332
ACTAACCT | 0.318
CAGATACA | 0.0912
AGGGTAGC | 0.313
GGTGAACA | -0.231
GGTTAAGA | 0.364
ACCGTAAG | 0.101
CTCCGAAC | -0.196
TGTAATAA | 0.133
ACGCATAC | -0.101
AAATAGCT | -0.141
ACGCAACC | 0.316
ACCTCTAG | 0.411
ACATTCTC | -0.0126
AACCAGGT | 0.201
GGCAAATA | -0.0519
TAAGGGTA | 0.433
CGGGTACC | 0.432
AGACTGGG | -0.141
CACAACCG | 0.289
AAAAAGGT | 0.403
AACCTGTA | 0.324

Sequence | PBM E-score
ACCATAAG | 0.0852
ACCCAGGG | 0.0854
AGGTTGCC | 0.088
AACCACTC | 0.289
GACGCGAA | -0.12
CCACAACA | 0.109
AGTCCTCC | -0.144
GACTGAAC | -0.199
ATTTTGAC | 0.203
GGCGGTCA | 0.12
CACGATCC | 0.141
CTTGGTTA | 0.334
GACGGGTA | 0.0159
CTCGTCAC | 0.099
ACCCTTGC | 0.381
CCCCTCGC | 0.0553
ACCATCGT | -0.0674
ATTGACTG | -0.136
CGATGCCG | -0.11
CTTAGAGA | -0.0526
AAATGACC | 0.317
AGCCCTAC | -0.12
CTGGGTTA | 0.369
CCAGGGGA | -0.0512
AACAACAA | 0.181
AAAACCGT | 0.173

Sequence | PBM E-score
CGAACCTA | 0.00467
ACTCTTGC | 0.0703
CGTCCTCA | -0.162
ATGTTATA | -0.0204
TAGCAAAA | 0.0555
CGGTCACG | 0.203
AGTAACTG | -0.154
GACCTTCA | 0.0992
ACGGGTAG | 0.255
CACAACCC | 0.414
CGGTTTCA | 0.03
ATTAGAAA | 0.0663
GCTGGTTA | 0.329
GGATAGAA | 0.0515
AAGGTTGT | 0.384
TGTTACAA | 0.098
GCTGCTTA | 0.0693
CAAAGAGG | 0.0514
CCAGGGCA | -0.123
CAACTAAC | 0.21
CCGGCGCC | -0.114
GAACCCCA | 0.291
AGGACCCT | 0.226
CTAACCAC | 0.325
CATGTGCA | 0.0255
CCTGGTGA | 0.0199

Sequence | PBM E-score
AACTTTAT | 0.0578
AGTACTCA | -0.0985
ACCTTATG | 0.314
CCTGTGAG | 0.133
CAAAGTGC | -0.0833
CTAGGTAA | 0.0356
GCTGGGGA | -0.0703
ATAGGTAG | 0.172
AAGGTACA | 0.223
GTTACCAA | 0.362
ATGGGGGG | -0.045
ATCCAACA | 0.0629
CATGGTTC | 0.132
CCCCTGAA | 0.127
AAGGTTCG | -0.0644
AGTCGCGA | 0.113
GTTATAAC | 0.401
GACCACAA | 0.185
AACCTACA | 0.264
ATTAACGG | 0.0866
ACCCTATA | 0.354
CTGGTAAC | 0.255
CAAGGACA | -0.0888
GATACCCC | 0.37
ACTTTAGA | 0.0114
CTTAACCC | 0.387

Sequence | PBM E-score
AGTAACGA | 0.0604
ACGGTGAA | -0.0282
CGAGGTCA | 0.357
TCCCTCAA | 0.014
ACCCGTCT | -0.0166
AACCGGTT | 0.348
AGTTGTTA | 0.161
GACTCGGA | -0.237
AGGGGTAC | 0.398
CGTTAGAG | -0.109
GTGCTGTA | -0.06
AGGGGTCA | 0.438
CACCCTTC | 0.135
CCTTAAGA | 0.155
GCAGGGAA | -0.0199
CAGGGTCA | 0.417
ACCTTAAA | 0.247
CTGCGCAC | -0.0749
ACAAAGAA | 0.178
GCGTCCCC | -0.249
ACCCTTAT | 0.404
AACCCGGA | 0.332
GGATACAA | 0.0969
GACCCCAA | 0.172
TCTACACA | 0.0487
ACTCTTGA | -0.00751

Sequence | PBM E-score
TATCGACA | 0.0537
AGAAGTAG | -0.123
GCGGTAAC | 0.32
AAGGTTTA | 0.226
AGGGTTTG | 0.292
CAGTATAA | 0.197
GCCCTTCA | 0.0388
GGACAGCC | -0.0735
CGCTACGA | -0.0679
CGTTACAC | 0.0157
CATCCAGC | -0.108
ACCCTAAC | 0.414
CTAGGTAC | 0.115
AGAAGCCA | -0.0472
AACCTCGT | 0.322
ATGTAACA | 0.153
ACTTAACC | 0.287
AGTGCCCC | -0.156
CGAGCGAA | -0.162
ACCTTAAG | 0.269
CCTTCATA | 0.102
CCAGTTAG | 0.00998
AGGTCTCC | 0.00142
ATGGGGTG | 0.143
AGAGCAAT | -0.181
TGACAAAA | 0.152

Sequence | PBM E-score
ATGGGTAC | 0.328
CTGTTGCA | 0.201
CGCTCTCC | -0.119
ACATACCC | 0.347
AACCATAA | 0.41
GCTGTGGA | -0.0748
AGTGGGAA | 0.022
AGGGGCAG | -0.186
ATAGGGTA | 0.38
ACCCGAAG | 0.197
ACAGGTCG | 0.0832
GTAGCAAC | -0.0913
ACCCTCGC | 0.267
TAAGGGGA | 0.00031
CTAATGCA | 0.132
ATGGTTTA | 0.191
CCCCTTTA | -0.00689
GTTAACTA | 0.263
CTAGCGAA | -0.221
ATCTAGGA | -0.0827
AGCTACAT | -0.263
ACGTCACC | 0.0378
ATCTTTAA | 0.206
AGAAGAGA | -0.205
TACCAAAA | 0.161
CTGGGTTC | 0.0979

Sequence | PBM E-score
ATCGGTTC | 0.0913
ATCCTAAG | -0.00974
CGTGAGGA | -0.201
AAAAGGGC | 0.149
CCATGACC | 0.416
CAGTACCC | 0.313
GGAGGCAA | -0.188
AGTTGCGA | 0.16
CCCTTGAG | 0.33
AAGGTTAC | 0.475
CGTAGTTA | 0.177
AATAACCT | 0.454
CCGAAGCA | -0.176
ACTAAATG | -0.036
AACGGCGA | 0.0503
ACCTACAA | 0.178
GAGTTTAA | 0.121
AGGTTACG | 0.459
CAATTGAC | -0.0961
AACCCCAA | 0.377
AACCTACG | 0.123
TCGACTCA | -0.0722
GGGTAATA | 0.348
GCATCTTA | -0.0867
GTCCCAAA | 0.0529
ATTGCGAA | -0.0714

Sequence | PBM E-score
AGTTGTAC | 0.146
CCAAGATC | -0.0112
CCTTATAG | 0.262
TCGTTAAA | -0.0347
AGCCTTTC | -0.185
GGGTCCAC | -0.0924
AAGCGGGC | -0.335
AACCCGGT | 0.249
GAGTTACC | 0.3
CCACAACG | 0.0128
AAGGTACT | 0.33
GGATAACA | -0.0812
ACAGAGTA | -0.0251
ATGTCATC | -0.123
GGGTTGGA | 0.16
CCCTAAGA | 0.263
CTTAAGGA | 0.119
CCAACCCG | 0.148
